CHO-K1 Ca PAM: nonselective activator or artifact in parental CHO-K1 calcium assay; AID 602247; activation, % at 3 µM; 0.02% of 360,000 active; ATP EC20, Fluo-8 calcium fluorescence; 0% at ATP EC20, 100% at ATP max;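 active = activation above the run cutoff, the mean activation of all test compounds plus 3 SD, cut at about 40% in these data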;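 note: peak over basal fluorescence ratio in a 140 s read after ATP addition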
M1 PAM: potentiates human M1 receptor response to acetylcholine | P11229 | CHO-K1 hM1, Fluo-8 calcium fluorescence, ACh EC20; 0% = ACh EC20, 100% = maximal ACh | activation, % at 3 µM | 0.088% of 360,000 active | AID 588819; in the data active = activation above about 19%, passing the limit was not always enough
Target sequence (P11229 whole entry, looked up): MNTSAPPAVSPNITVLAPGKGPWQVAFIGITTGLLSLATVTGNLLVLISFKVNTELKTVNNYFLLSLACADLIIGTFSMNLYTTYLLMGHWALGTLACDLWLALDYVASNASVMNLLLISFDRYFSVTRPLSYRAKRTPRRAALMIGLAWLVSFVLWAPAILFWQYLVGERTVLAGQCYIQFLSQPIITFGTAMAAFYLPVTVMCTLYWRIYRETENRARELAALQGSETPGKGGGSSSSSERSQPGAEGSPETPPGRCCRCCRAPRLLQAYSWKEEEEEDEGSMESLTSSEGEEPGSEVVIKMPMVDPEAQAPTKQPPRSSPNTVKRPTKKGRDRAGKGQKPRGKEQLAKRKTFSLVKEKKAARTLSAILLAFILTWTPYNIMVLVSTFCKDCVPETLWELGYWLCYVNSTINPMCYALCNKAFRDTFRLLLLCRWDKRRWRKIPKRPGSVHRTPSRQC
CHO-K1 Ca antag: counter-screen for M1 antagonists: effect in parental CHO-K1 cells; inhibition, % at 3 µM; AID 602250; ATP-induced calcium, Fluo-8 fluorescence; 0.6% of 360,000 active;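 active = inhibition above a per-plate cutoff, the plate's mean sample inhibition plus 3 SD, cut at about 24% in these data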
M1 ag: agonists of human M1 muscarinic receptor; P11229; CHO-K1 hM1, Fluo-8 calcium fluorescence, agonist mode; 0% DMSO, 100% acetylcholine EC100; activation, % at 3 µM; 0.33% of 360,000 active;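 active = activation above the run's mean compound activation plus 3 SD, cut at about 16% in these data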;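 note: peak over basal fluorescence ratio within a 140 s kinetic read after compound addition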
M1 ag parental: counter-screen for M1 agonists: effect in parental CHO-K1 cells | Fluo-8 calcium fluorescence; scaled to maximal ATP response, vehicle zero | activation, % at 3 µM | 0.48% of 360,000 active | AID 602248; in the data active = activation above about 15%;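 note: untransfected CHO-K1 host cells lacking M1 receptor as counterscreen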
CHRM1 antagonist: human CHRM1 antagonism. inhibition, % at 3 µM. 1.3% of 360,000 active. CHO-K1 hM1, Fluo-8 calcium fluorescence, ACh EC80 antagonist. AID 588852;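 active = percent inhibition above its own plate's cutoff, namely the mean of that plate's compound wells plus 3 SD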;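 note: peak over basal fluorescence ratio during 140 s after agonist addition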
Numbers stand for hits; n = inactive; x = no result shown. Compounds with a hit are over-represented: about 2.3% of the library has one in this group of screens.

SMILES | CHO-K1 Ca PAM | M1 PAM | CHO-K1 Ca antag | M1 ag | M1 ag parental | CHRM1 antagonist
Cc1ccc(CNC(=O)c2cccnc2Sc2cccc(Cl)c2)cc1 | n | n | n | 22.4 | n | n
S=c1[nH]nc(-c2cccs2)n1/N=C/c1c(Cl)cccc1Cl | n | n | n | 20 | n | n
COCOCCn1cc(CN2CCS(=O)(=O)N(Cc3ccc(-c4ccncc4)cc3)C(CC(C)C)C2=O)nn1 (stereo not drawn) | n | n | n | n | n | n
CN1CCN(CC#CCn2c3ccccc3c3ccccc32)CC1 | n | n | n | n | n | 36
Cc1ccc2nc(SCC(=O)N3CCC(Cc4ccccc4)CC3)nc(=O)n2c1 | n | n | n | 20 | n | n
COc1ccc(S(=O)(=O)NCCc2ccccc2)cc1 | n | n | n | n | n | 29.4
CC1CCN(c2nc3ccccc3n2CC(=O)c2ccccc2)CC1 | n | n | n | n | n | 67
Cn1c(=O)[nH]c(=O)c2c1nc(SCC(=O)O)n2CCc1ccccc1 | n | n | n | n | n | n
COc1cccc(CCN2CCC(CNS(=O)(=O)c3cc(-c4cc(C)no4)ccc3C)CC2)c1 | n | n | n | n | n | n
O=C(Cc1ccccc1)NC(NC(=O)Cc1ccccc1)c1cccc([N+](=O)[O-])c1 | n | n | n | n | n | n
COc1cccc(-c2c(C(=O)N/N=C(\C)c3ccco3)nnn2-c2nonc2N)c1 | n | n | n | n | n | n
COCCCN1C(=O)C(CC(=O)NC(c2ccccc2)c2ccccc2)CC(C(=O)N2CCOCC2)=C1C (stereo not drawn) | n | n | n | n | n | n
O=C(CSc1nnc(-c2cccnc2)n1-c1ccc(SC(F)F)cc1)N1CCCc2ccccc21 | n | n | 24 | n | n | n
CCCCNS(=O)(=O)c1cccc(NC(=O)[C@@H]2O[C@H](CO)[C@H](O)[C@H](O)[C@H]2O)c1 | n | n | n | n | n | n
CON(C)C(=O)CC1(CN(Cc2ccccc2)C(=O)OC(C)(C)C)CCCCC1 | n | n | n | n | n | n
C[C@H](CO)N1C[C@H](C)[C@@H](CN(C)S(C)(=O)=O)Oc2ccc(NC(=O)CCN3CCOCC3)cc2C1=O | n | n | n | n | n | n
CCOC(=O)N1CCN(C2=Nc3cccc4cccc2c34)CC1 | n | n | n | n | n | 84
Cc1ccccc1C1(CCN2CCCCC2)CCOC(C)(C)C1 (stereo not drawn) | n | n | n | n | n | 52
CCOC(=O)C1CCCN(C(=O)C(C)Oc2ccc(Cl)cc2Cl)C1 (stereo not drawn) | n | n | n | 21 | n | n
O=C(CCC(F)(F)F)N1CCC(CO)(CCc2ccccc2)CC1 | n | n | n | n | n | n
C=CCNc1ncnc2c1ncn2[C@H]1CN(Cc2cccc3ccccc23)C[C@@H](CO)O1 | n | n | n | n | n | n
CC1(C(=O)NS(=O)(=O)c2cccc(F)c2)CCN1C(=O)CCc1ccccc1 (stereo not drawn) | n | n | n | n | n | n
CCC(c1nnnn1-c1ccc2c(c1)OCCO2)N1CCN(C(C)=O)CC1 (stereo not drawn) | n | x | n | x | n | x
C[C@H](NC(=O)[C@@H]1CSC2c3ccccc3C(=O)N21)C(=O)NC1CCCC1 (stereo partly drawn) | n | n | n | n | n | 27
CC1(C(=O)NCc2ccco2)Cc2c(-c3cccc(C(N)=O)c3)ccnc2O1 (stereo not drawn) | n | n | n | n | n | n
SMILES | CHO-K1 Ca PAM | M1 PAM | CHO-K1 Ca antag | M1 ag | M1 ag parental | CHRM1 antagonist
CCOC(=O)C1CCCN(CCC(=O)Nc2ccc(C)c(C)c2)C1 (stereo not drawn) | n | n | n | n | n | n
COc1cccc(CCN2CCC(CNS(=O)(=O)c3cc(-c4cc(C)no4)ccc3OC)CC2)c1 | n | n | n | n | n | 37.0
Nc1nc(N)c2cc(S(=O)(=O)c3ccc4ccccc4c3)ccc2n1 | n | n | n | n | n | n
CCc1nc2ccccc2c(C(=O)OCC(=O)Nc2cccc(S(=O)(=O)N3CCOCC3)c2)c1C | n | n | n | n | n | 27.9
COc1ccc(CCNS(=O)(=O)c2ccc(Br)cc2)cc1 | n | n | n | n | n | n
CN1CCN(Cc2cn[nH]c2-c2ccc(F)cc2F)[C@@H](c2ccccc2)C1 | n | n | n | 46 | n | 21
CC1CC(C)CN(S(=O)(=O)c2ccc(NC(=O)[C@@H]3CCCN3C(=O)c3cccs3)cc2)C1 (stereo partly drawn) | n | n | n | n | n | 29.6
Cc1ccc(-c2nc(CS(=O)CC(=O)NCc3ccccc3)c(C)o2)cc1 (stereo not drawn) | n | 24 | n | n | n | n
CCCOc1cccc(C(=O)N/N=C/c2coc3ccccc3c2=O)c1 | n | n | n | n | n | 30
O=C(Nc1cccc(NC(=O)c2ccc(F)cc2)c1)c1ccc(F)cc1 | n | n | n | n | n | n
Cc1cc(C)c(C(=O)Nc2ccc(Br)c(C(F)(F)F)c2)c(C)c1 | n | n | n | n | n | 65
CNc1snc(C)c1C(=O)OCC(=O)c1ccc(OC)c(F)c1 | n | n | n | n | n | 40
CC1C(=O)N(Cc2cn(CC3CCCCC3)nn2)CCS(=O)(=O)N1Cc1ccc(-c2ccc(Cl)cc2)cc1 (stereo not drawn) | n | n | n | n | n | n
CCN1/C(=C/c2ccc3cc(C)ccc3[n+]2CC)Sc2cc(C)c(C)cc21 | n | n | 49.9 | n | n | 39.5
CN1CCN(C(=O)C[C@H]2C[C@H]3c4cc(NC(=O)NC5CCCCC5)ccc4O[C@H]3[C@@H](CO)O2)CC1 | n | n | n | n | n | n
Cc1ccccc1C(=O)Nc1cccc(C(=O)Nc2ccccc2C(=O)O)c1 | n | n | 26.3 | n | n | n
CCc1nnc(SCC(=O)NC2CCCCC2)nc1CC | n | n | n | n | n | n
COc1ccc(CCN2C(=O)COc3ccccc3C2C(=O)NC(C)(C)C)cc1OC (stereo not drawn) | n | x | n | x | n | x
COc1ccc(C2NC(=O)C(C#N)=C(S)N2c2cccc(C)c2)cc1OC (stereo not drawn) | n | n | n | n | 16.1 | n
O=c1oc2cc(O)ccc2cc1S(=O)(=O)c1ccccc1 | n | n | n | n | n | n
CCN(CC)C(=O)c1cccc(-c2csc(C(C)(O)c3ccncc3)n2)c1 (stereo not drawn) | n | n | n | n | n | n
COc1ccc(CCn2c(N)cc(=O)[nH]c2=O)cc1OC | n | n | n | n | n | 28.2
COc1ccc(-n2cc(-c3ccccc3)c3c(NCCCN4CCOCC4)ncnc32)cc1 | n | n | n | n | n | n
Cc1sc2ncnc(N3CCC(C(=O)NNC(=O)COc4ccc(Cl)cc4)CC3)c2c1C | n | n | n | n | n | n
Cc1cccc(C)c1-n1nnnc1C(c1ccnc2ccccc12)N(Cc1ccccc1)Cc1ccccc1 (stereo not drawn) | n | x | n | x | n | x

Screening results deposited in PubChem by The Scripps Research Institute Molecular Screening Center.
